Compound activity deposited in PubChem BioAssay by National Center for Advancing Translational Sciences (NCATS).
D2 PAM-1 = D2 dopamine receptor (human) potentiation | P14416 | HEK293 T-REx D2, calcium flux, EC20 dopamine potentiation | potentiation, % at 10 µM | 0.34% of 340,000 active | AID 485347;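 active = potentiation over 3 SD above the plate norm, cut at about 30% in these data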; note: 0% is about no effect
Target sequence (P14416 whole entry, looked up): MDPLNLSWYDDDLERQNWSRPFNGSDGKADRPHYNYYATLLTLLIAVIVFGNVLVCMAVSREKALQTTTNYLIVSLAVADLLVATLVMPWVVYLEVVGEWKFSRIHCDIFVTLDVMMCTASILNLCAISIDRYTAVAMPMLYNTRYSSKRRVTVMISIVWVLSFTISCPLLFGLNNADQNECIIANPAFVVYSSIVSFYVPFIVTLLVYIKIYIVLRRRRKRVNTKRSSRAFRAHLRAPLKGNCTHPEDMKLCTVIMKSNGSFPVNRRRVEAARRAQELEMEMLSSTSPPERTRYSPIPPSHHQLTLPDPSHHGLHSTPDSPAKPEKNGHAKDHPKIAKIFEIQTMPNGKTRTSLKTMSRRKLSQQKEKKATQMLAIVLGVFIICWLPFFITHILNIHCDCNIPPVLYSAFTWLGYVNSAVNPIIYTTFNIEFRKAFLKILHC
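Potentiation of an EC20 dopamine calcium response measured kinetically over 180 s, after a preceding 180 s compound-only read flagging agonists. Cells: inducible Hek293 Trex D2 line, 4000/well, cultured overnight at 30 C before dye loading.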
D2 PAM-2 = potentiates the human D2 dopamine receptor allosterically; DiscoveRx D2 beta-arrestin cells, luminescence, 90 min; 100% = 57 uM dopamine signal; 0.23% of 360,000 active; AID 624464; P14416; potentiation, % (no concentration beside the values); in the data active = potentiation above about 50%; inconclusive = mostly about 30% to 49%
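PathHunter D2 cells, attached overnight at 37 deg C, received compound in DMSO plus dopamine at EC20 (50 nM final) for 90 min at 37 deg C. Beta-arrestin recruitment was read as luminescence after 1 h with detection reagent at ambient temperature.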
D2 antagonist = antagonizes the human D2 dopamine receptor. P14416. HEK293 TREx D2 cells, calcium flux, dopamine EC80. inhibition, % at 10 µM. 2% of 340,000 active. AID 485344; in the data active = inhibition above about 30%; inactive = below that, where a call was filed; note: 0% is about no effect
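In this primary screen, negative modulation is detected by tracking calcium flux after an EC80 dopamine challenge in inducible HEK293 T-REx D2 cells preexposed to test compound for 180 s.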
D2 ag-1 = activates the human D2 dopamine receptor; activation, % (test concentration not listed); AID 624465; 0.084% of 360,000 active; DiscoveRx PathHunter D2 beta-arrestin, luminescence, 90 min; 100% = 57 uM dopamine signal; in the data active = activation above about 40%; inconclusive = between about 15% and that limit
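Agonist mode: compounds alone added to overnight-plated D2 PathHunter cells for 90 min at 37 C, with 57 uM final dopamine (EC100) defining full response. Beta-arrestin recruitment detected by chemiluminescent reagent, read after 1 h at ambient temperature.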
D2 ag-2 = agonists of human D2 dopamine receptor; activation, % at 2 µM; HEK293 T-REx D2 cells, calcium flux agonist mode; AID 485358; 0.53% of 340,000 active;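 active = activation over 3 SD above normal in the single-dose calcium agonist read, cut at about 30% in these data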; note: 0% is about no effect
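In this primary screen, compounds producing a positive calcium signal within 180 s of addition to tetracycline-induced, force-coupled HEK293 Trex D2 cells are flagged; cells are dye-loaded with a no-wash calcium kit beforehand.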
D3 arrestin ag = activates human D3 dopamine receptor beta-arrestin recruitment; shares compounds with D2 ag-2; DiscoveRx D3 beta-arrestin cells, luminescence, 90 min; Potency, µM (highest dose often 76.9 µM), for the others: at the highest dose activation, hits mostly activators; 4% of 2,300 active; AID 720506;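 note: potency is the fitted concentration of half-maximal effect; 100% = dopamine control response; nearly all actives have a fitted effect of over 70% in size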
D2 ag-3 = D2 receptor agonism, beta-arrestin counterscreen; shares compounds with D2 ag-2; DiscoveRx PathHunter D2 beta-arrestin, luminescence, 90 min; response scale: percent relative to full dopamine signal; Potency, µM (doses to about 76.9 µM), without a hit: at the top dose activation, usual class: activators; 5.9% of 2,300 active; AID 720507; note: potency is the fitted concentration of half-maximal effect; % of control where 0% means no effect; nearly all actives have a fitted effect of over 70% in size
Active calls of the source: *. Hits are enriched below; roughly 2.4% of the tested compounds scored in any of these assays. Unless noted, calls come from the whole dose curve; as a rule, active = well fitted activation curve with a large enough effect; inconclusive = small, poorly fitted or top-dose-only effect; inactive = flat fitted curve, though single readings scatter.

What do the screens show for `O=C(CCC1CCCC1)NNC(=O)c1ccc(F)cc1`?
D2 PAM-1: 1; D2 PAM-2: 3; D2 antagonist: -5; D2 ag-1: -7; D2 ag-2: -1; D3 arrestin ag: -11%; D2 ag-3: -1%

How did OC(COC(c1ccc(Cl)cc1)c1ccc(Cl)cc1)CN1CCN(c2ccccn2)CC1 (stereo not given) do in these assays?
D2 PAM-1: -20; D2 PAM-2: -17; D2 antagonist: -4; D2 ag-1: -1; D2 ag-2: 42*; D3 arrestin ag: -7%; D2 ag-3: 6%

What do the screens show for `CC(=O)Nc1ccc(OCC(O)CN2CCN(c3ccc(Cl)cc3)CC2)cc1` (stereo not given)?
D2 PAM-1: -39; D2 PAM-2: -43; D2 antagonist: 40*; D2 ag-1: -1; D2 ag-2: 1; D3 arrestin ag: 5%; D2 ag-3: -2%

What do the screens show for `CCOC(=O)C1(Cc2cccc(F)c2)CCN(CCCn2cccn2)CC1`?
D2 PAM-1: -22; D2 PAM-2: -23; D2 antagonist: -24; D2 ag-1: 0; D2 ag-2: 43*; D3 arrestin ag: -9%; D2 ag-3: 0%

What do the screens show for `CCOc1ccc(C(=O)N/N=C(\c2ccccc2)c2ccccn2)cc1`?
D2 PAM-1: 5; D2 PAM-2: -28; D2 antagonist: 21; D2 ag-1: -4; D2 ag-2: -1; D3 arrestin ag: -23%; D2 ag-3: -11%

Results for COc1ccc(CNC(=O)[C@]2(C)CCC[C@@]3(C)C4CC[C@@]5(C)C[C@]4(CCC32)CC5=O)cc1 (stereo not given in full) ?
D2 PAM-1: -6; D2 PAM-2: -5; D2 antagonist: 10; D2 ag-1: -2; D2 ag-2: -1; D3 arrestin ag: -7%; D2 ag-3: 2%

Results for O=C(NC(=S)Nc1ccc(CN2CCOCC2)cc1)c1ccccc1[N+](=O)[O-] ?
D2 PAM-2: -1; D2 ag-1: -1; D3 arrestin ag: -21%; D2 ag-3: -1%

Results for O=C(CCc1ccc(O)c(O)c1)NNC(=S)NCCc1ccccc1 ?
D2 PAM-1: -25; D2 PAM-2: 8; D2 antagonist: 29; D2 ag-1: 10; D2 ag-2: 46*; D3 arrestin ag: inconclusive; D2 ag-3: 13%

What do the screens show for `CC(OC(=O)Cc1c(F)cccc1Cl)C(=O)NC1CCCCC1C` (stereo not given)?
D2 PAM-1: -12; D2 PAM-2: -2; D2 antagonist: -9; D2 ag-1: -5; D2 ag-2: 1; D3 arrestin ag: -5%; D2 ag-3: -2%

How did CC(C)(C)NC(=O)c1cc2c(ccc3ccccc32)oc1=O do in these assays?
D2 PAM-2: 1; D2 ag-1: 12; D3 arrestin ag: inconclusive; D2 ag-3: 9%

How did COc1cccc(NC(=O)Cn2c(=O)n(CCCCC(=O)NCc3ccc4c(c3)OCO4)c(=O)c3ccccc32)c1 do in these assays?
D2 PAM-1: -1; D2 ag-2: 1

What do the screens show for `O=C(c1cccc2ccccc12)N1CCC(N2CCN(c3ccccc3)CC2)CC1`?
D2 PAM-1: -22; D2 PAM-2: 16; D2 antagonist: 75*; D2 ag-1: 7; D2 ag-2: 77*; D3 arrestin ag: 1.4µM*; D2 ag-3: inconclusive

What do the screens show for `COC(=O)Nc1ncc(CN2CCC(c3ccccc3)CC2)s1`?
D2 PAM-1: -28; D2 PAM-2: -25; D2 antagonist: 98*; D2 ag-1: 13; D2 ag-2: 85*; D3 arrestin ag: 8%; D2 ag-3: 22%

How did Cc1cccc(C)c1OCC(O)CN1CCN(c2ccccn2)CC1 (stereo not given) do in these assays?
D2 PAM-1: -19; D2 PAM-2: inconclusive; D2 antagonist: 78*; D2 ag-1: inconclusive; D2 ag-2: 77*; D3 arrestin ag: 0.2µM*; D2 ag-3: 5µM*

What do the screens show for `COc1ccc(CNC(=O)c2cc(-c3ccc(C)c(C)c3)n[nH]2)cc1`?
D2 PAM-1: -7; D2 ag-2: -1

What do the screens show for `CC(CCc1ccccc1)NCc1cccc2ccccc12` (stereo not given)?
D2 PAM-1: -27; D2 PAM-2: -78; D2 antagonist: 32*; D2 ag-1: 2; D2 ag-2: 57*; D3 arrestin ag: 16%; D2 ag-3: 14%

How did Cn1c(=O)c2sccc2n2c(CCCC(=O)Nc3ccc(Oc4ccccc4)cc3)nnc12 do in these assays?
D2 PAM-1: -1; D2 ag-2: 0

Results for C=CCN=c1scc(-c2ccco2)n1/N=C/c1ccc(O)c(O)c1O ?
D2 PAM-1: -34; D2 PAM-2: 101*; D2 antagonist: 88*; D2 ag-1: 90*; D2 ag-2: 74*; D3 arrestin ag: 40µM*; D2 ag-3: 35µM*

How did CCCSCCCNC(=O)Cn1nc(CC)n2c(cc3c(OC)cccc32)c1=O do in these assays?
D2 PAM-1: -9; D2 PAM-2: -7; D2 antagonist: -11; D2 ag-1: -2; D2 ag-2: 40*; D3 arrestin ag: 15%; D2 ag-3: 2%

Results for NC[C@@H]1O[C@H](C23CC4CC(CC(C4)C2)C3)Cc2c1ccc(O)c2O ?
D2 PAM-1: -25; D2 PAM-2: inconclusive; D2 antagonist: 66*; D2 ag-1: 50*; D2 ag-2: 85*; D3 arrestin ag: 32µM*; D2 ag-3: 35µM*

What do the screens show for `CCCc1cnc2c(c1SCC(=O)N(C)c1ccccc1)c(=O)n(C)c(=O)n2C`?
D2 PAM-1: 0; D2 ag-2: -1

Results for Cc1ccc(SCC(=O)NCc2ccco2)cc1 ?
D2 PAM-1: 3; D2 PAM-2: -1; D2 antagonist: 19; D2 ag-1: -3; D2 ag-2: 2

Results for COc1ccc(/C=C/C(=O)NCC(=O)N/N=C/c2cc(Br)ccc2OCc2ccccc2)cc1 ?
D2 PAM-1: -11; D2 PAM-2: -11; D2 antagonist: -13; D2 ag-1: 1; D2 ag-2: 0

How did COc1ccc(-c2noc(CSc3nnc(-c4ccncc4)n3-c3ccc(C)cc3)n2)cc1 do in these assays?
D2 PAM-1: -3; D2 ag-2: 3

What do the screens show for `CCN(CC)C1=CC2=CC(=C(C#N)C#N)CCC2CC1` (stereo not given)?
D2 PAM-1: -16; D2 PAM-2: -2; D2 antagonist: 76*; D2 ag-1: 3; D2 ag-2: 209*; D3 arrestin ag: -7%; D2 ag-3: 17%
